{"source": "PubChem BioAssay AID686971", "about": "(National Center for Advancing Translational Sciences (NCATS), 2013)", "note": "Hit rate of the full screen: of about 360,000 compounds, about 7,500 (2.1%) were called active. Another 8% or so got no clear call; they are omitted. Only a selection was taken, and actives are over-represented in it overall. Unmarked numbers belong to inactive results. Calls follow the shape of the dose curve; as a rule, active = well fitted cell-killing curve with a large enough effect; inconclusive = small, poorly fitted or top-dose-only effect, or effect the other way, or another doubt; inactive = no such curve, though single readings can be large or run the other way. Potency is read from the fitted curve at half-maximal effect."}
{"experiment": "qHTS for induction of synthetic lethality in tumor cells producing 2HG: qHTS for the HT-1080-IDH1KD cell line", "settings": "HT-1080 IDH1 knockdown viability, ATP luminescence, 48 h; series mostly up to 46.1 µM; activity, negative = toxicity: at the top concentration", "from_the_text": "Unbiased genomic sequencing for 22 glioma genomes found recurrent mutation of IDH1 on chromosome 2q33, a gene encoding the cytosolic isoform of IIDH1 associated with the tri-carboxylic acid cycle (TCA) that catalyzes the oxidative decarboxylation of isocitrate, yielding alpha-ketoglutarate and CO2 via NADP+ to NADPH conversion. Subsequent studies confirmed the recurrent IDH mutations in up to 70% of secondary gliomas and in 10% of AML cases. In addition, the somatic mutation of cancer-associated IDH1 is a point mutation resulting in various amino-acid substituents at Arginine132 (IDH1 R132), a key residue found in the enzyme's active site that when mutated, results in the loss-of-function in metabolizing isocitrate but confers a gain-of-function to produce the oncometabolite 2-hydroxyglutarate (2HG). This in effect defines IDH1 as an oncogene and provides an extraordinary opportunity to discover chemical probes against mutant IDH1 that may translate into much needed new therapies for glioma and AML patients.\nThis assay aims to perform a synthetic-lethal screen for chemical probes specific for 2HG-producing tumor cells using matched paired cell lines (1) HT-1080-NT fibrosarcoma cell line that overproduces 2HG and (2) HT-1080-IDH1KD cell line which has IDH1 expression knocked-down. Desirable compounds are toxic to the NT fibrosarcoma cell line but not to the IDH1KD cell line. The data in this AID corresponds to the results of the qHTS against the HT-1080 IDH1KD cell line.\n[1] Dang L, Jin S, Su SM. IDH mutations in glioma and acute myeloid leukemia. Trends of Mol Med. 2010; 16(9): 387-97.\n[2] Dang L et al. Cancer-associated IDH1 mutations produce 2-hydroxyglutarate. Nature. 2010; 465(7300):966.\nMolecular Libraries Probe Production Centers Network [MLPCN]\nNIH Chemical Genomics Center [NCGC]\nAssay Submitter (PI): Lenny Dang Ph.D., Agios Pharmaceuticals\nSuspensions of trypsinized HT-1080-IDH1KD cells were dispensed into white, tissue culture-treated, solid 1536-well plates at 5uL/well (750 cells/well final concentration) in RPMI medium supplemented with 5% FBS. Plates were incubated at 37 degrees C for 2 hours, after which 23 nL of compounds or DMSO were delivered to each well using a pin tool. Plates were then incubated at 37 degrees C for an additional 48 hours. CellTiter-Glo viability reagent (Promega) was dispensed into wells (2.5uL/well) and incubated at room temperature for 10 minutes. The plates were measured on a PerkinElmer ViewLux plate reader for luminescent signal (clear filter, 1 sec exp.). DMSO-treated control wells and media-only (no cells) control wells were used to normalize %Activity of identified toxic compounds; DMSO-treated wells corresponded to 0%Activity (100% viability), while media-only controls were used to normalize 100%Activity (0% viability). To minimize variability between cell lines, both HT-1080-NT and HT-1080-IDH1KD lines were dispensed and treated with identical compound series in single batches.\nConcentration-response curves were fitted to the signals arising from the resulting luminescence. The concentration-effect curves were then classified based on curve quality (r2), response magnitude and degree of measured activity, and compounds were subsequently categorized based on their curve class.", "units": {"activity, negative = toxicity": "%"}}
{"smiles": "Cn1c(Nc2ccc(F)cc2)nc2cc(-c3ccsc3)sc2c1=O", "activity, negative = toxicity": -11.4}
{"smiles": "Cc1ccc2[nH]c(C(=O)O)c(NC(=O)c3ccccc3[N+](=O)[O-])c2c1", "activity, negative = toxicity": 9.67}
{"smiles": "C=CCOc1ccccc1CNn1c(C)n[nH]c1=S", "activity, negative = toxicity": 0.246}
{"smiles": "CCc1oc(-c2ccc(OC)cc2)c(C(=O)OCCCCCO)c1C(C)OCCO", "note": "(stereo not drawn)", "activity, negative = toxicity": -13.9}
{"smiles": "CC1=C(C(=O)N2CCOCC2)CC(CC(=O)NCCN2CCOCC2)C(=O)N1CCC1=CCCCC1", "note": "(stereo not drawn)", "activity, negative = toxicity": 7.72}
{"smiles": "C[C@H]1CN([C@@H](C)CO)C(=O)CCCn2cc(nn2)CO[C@@H]1CN(C)S(=O)(=O)c1cccc(C#N)c1", "activity, negative = toxicity": 13.6}
{"smiles": "Cc1ccc(-c2ccc(C3=CC(=O)CC(C)(C)C3=O)cc2)cc1", "activity, negative = toxicity": 14.6}
{"smiles": "Cc1cccc(OCC(=O)NCCNC(=O)c2cccnc2)c1", "activity, negative = toxicity": -4.95}
{"smiles": "N#CCSc1ccccc1NC(=O)CN1C(=O)NC(CCc2ccccc2)C1=O", "note": "(stereo not drawn)", "activity, negative = toxicity": -0.729}
{"smiles": "CCS(=O)(=O)Nc1ccc(C2=NN(C(C)=O)C(c3cccs3)C2)cc1", "note": "(stereo not drawn)", "Potency": "16.4 µM (active)"}
{"smiles": "COc1ccc(/C=C/C(=O)N2CCCC2)cc1OC", "activity, negative = toxicity": -6.68}
{"smiles": "CCCCCn1c(SCCC(C)C)nc2c1c(=O)[nH]c(=O)n2C", "Potency": "20.6 µM (active)"}
{"smiles": "COc1cc(F)ccc1-c1cc(C(=O)NCC2CCCCC2)[nH]n1", "activity, negative = toxicity": -0.877}
{"smiles": "Cc1csc(=O)n1CCC(=O)OCC(=O)Nc1ccc(N2CCOCC2)cc1", "activity, negative = toxicity": 0.321}
{"smiles": "CCOc1cc(NC(=O)c2ccccc2C(=O)O)c(OCC)cc1NC(=O)c1ccccc1F", "activity, negative = toxicity": 0.297}
{"smiles": "Cc1cc(C(=O)Nc2nnc(C3CC3)s2)c(C)s1", "activity, negative = toxicity": -1.67}
{"smiles": "CNC(=O)C1CN(C(=O)c2cccc(S(=O)(=O)N3CCc4ccccc43)c2)c2ccccc2O1", "note": "(stereo not drawn)", "activity, negative = toxicity": -22}
{"smiles": "Cn1cc([N+](=O)[O-])c(C(=O)Nc2ccc3c(c2)OCCO3)n1", "Potency": "11.2 µM (active)"}
{"smiles": "c1ccc(-c2nnc(N3CCOCC3)c3ccccc23)cc1", "activity, negative = toxicity": 2.08}
{"smiles": "CCc1nc2c(OCC(=O)C(C)(C)C)cccn2c1N(C)C(=O)c1ccccc1F", "activity, negative = toxicity": 12.4}
{"smiles": "CN1CCn2cnc(C(=O)NCC(=O)OC(C)(C)C)c2C1=O", "activity, negative = toxicity": 7.32}
{"smiles": "CC(C)C1CC2=C(C(=O)OC(C)(C)O2)C(c2ccc(F)cc2)O1", "note": "(stereo not drawn)", "activity, negative = toxicity": 6.13}
{"smiles": "C[C@@H]1CN([C@@H](C)CO)C(=O)c2cc(NS(C)(=O)=O)ccc2O[C@@H](C)CCCCO[C@H]1CN(C)C(=O)Nc1ccc2c(c1)OCO2", "activity, negative = toxicity": -1.65}
{"smiles": "CCCCn1nnnc1C(c1cc2ccccc2o1)N(C)Cc1ccc(Cl)c(Cl)c1", "note": "(stereo not drawn)", "activity, negative = toxicity": -11.5}
{"smiles": "COC(=O)Cn1cc(/C=C/[N+](=O)[O-])c2ccccc21", "Potency": "23.1 µM (active)"}
{"smiles": "C=CCOc1cccc(C2C(C(=O)c3ccc(C)o3)=C(O)C(=O)N2CCN2CCOCC2)c1", "note": "(stereo not drawn)", "activity, negative = toxicity": -1.37}
{"smiles": "COc1ccc(S(=O)(=O)NC(=O)C2(C)CCN2C(=O)c2ccccc2CCc2ccccc2)cc1", "note": "(stereo not drawn)", "activity, negative = toxicity": 0.309}
{"smiles": "COC(=O)c1ccc2nc(-c3ccc(Cl)cc3)c(Cc3cccc(F)c3)n2c1", "activity, negative = toxicity": 9.38}
{"smiles": "NC(CSC(c1ccccc1)(c1ccccc1)c1ccc(-c2ccccc2)cc1)C(=O)O", "note": "(stereo not drawn)", "activity, negative = toxicity": 12.7}
{"smiles": "Cc1ccc(S(=O)(=O)N2CCN(CC(=O)N/N=C/c3cc([N+](=O)[O-])ccc3Cl)CC2)cc1", "activity, negative = toxicity": -9.62}
{"smiles": "NC(c1csc(NC(=O)Nc2cccc(C(F)(F)F)c2)n1)C1CCCCC1", "note": "(stereo not drawn)", "Potency": "14.6 µM (active)"}
{"smiles": "Cn1cccc1/C=N/NC(=O)c1ccc(OC(F)(F)C(F)F)cc1", "activity, negative = toxicity": -9.71}
{"smiles": "Cc1cc(C)nc(Nc2n[nH]c(-c3ccccc3N)n2)n1", "Potency": "32.6 µM (active)"}
{"smiles": "COC(=O)c1ccc2nc(-c3ccccc3)c(Cc3ccc(OC)cc3C)n2c1", "activity, negative = toxicity": 5.54}
{"smiles": "CC(C)[C@H](NC(=O)c1ccccc1F)C(=O)Nc1cccc(S(=O)(=O)N2CCOCC2)c1", "activity, negative = toxicity": 0.177}
{"smiles": "Cc1cc2nnc(SCC(=O)N3CCN(c4ccccc4)CC3)n2c(N)n1", "activity, negative = toxicity": 21.7}
{"smiles": "CCc1ccc(C(CNc2nc(C(F)(F)F)nc3ccccc23)N(C)C)cc1", "note": "(stereo not drawn)", "Potency": "20.6 µM (active)"}
{"smiles": "COc1ccc(Br)cc1/C=N/Nc1ccc(Cl)c(C(=O)O)c1", "activity, negative = toxicity": -10.5}
{"smiles": "CN(CCO)C(=O)c1nc[nH]c1C(=O)N(C)Cc1ccccc1", "activity, negative = toxicity": 0.785}
{"smiles": "Cc1ccccc1NC(=O)NCC1CCN(Cc2cccc(Cl)c2)CC1", "activity, negative = toxicity": -1.74}
{"smiles": "CC1(C(=O)NS(=O)(=O)c2ccc(C#N)cc2)CCN1C(=O)CC1CCCC1", "note": "(stereo not drawn)", "activity, negative = toxicity": 11.5}
{"smiles": "COc1ccc(CC(=O)N/N=C/c2cc([N+](=O)[O-])cc(Br)c2O)cc1", "activity, negative = toxicity": 3.84}
{"smiles": "Cc1ccc2nc(N(CCN(C)C)C(=O)C3=COCCO3)sc2c1", "activity, negative = toxicity": 0.447}
{"smiles": "COc1ccc(OC)c(C2C3=C(N=c4s/c(=C\\c5cccc(O)c5)c(=O)n42)c2ccccc2CC3)c1", "note": "(stereo not drawn)", "Potency": "20.6 µM (active)"}
{"smiles": "COc1ccc(/C=C2\\SC(=S)N(CCC(=O)N3CCOCC3)C2=O)cc1OC", "activity, negative = toxicity": 11.1}
{"smiles": "C[C@@H]1CN([C@H](C)CO)S(=O)(=O)c2ccc(C#C[C@@H](C)O)cc2O[C@@H]1CN(C)Cc1ccc(-c2ccccc2)cc1", "activity, negative = toxicity": -29.6}
{"smiles": "C=CCn1c(Cn2nnc3ccccc32)nnc1SCC(=O)N/N=C/c1cc(Br)cc(OC)c1O", "activity, negative = toxicity": 6.3}
{"smiles": "O=C(c1ccc(CS(=O)Cc2ccccc2Cl)o1)N1CCN(c2ccccc2)CC1", "note": "(stereo not drawn)", "activity, negative = toxicity": -1.14}
